# Measured values reported in PubChem BioAssay (Tox21).
# A number with no mark means an inactive call. Results filed as inconclusive are left out. Where a call stands in place of a potency, no number is given. Calls of active or inactive are those of the source. Unless noted, calls come from the whole dose curve; as a rule, active = well fitted curve in the direction sought with a large enough effect in the repeat runs; inconclusive = weak or mixed curves; inactive = no such curve, though single readings can be large; an effect the other way counts as inactive or inconclusive.
# What was measured:
# [1] = A CellTox Green Cytotoxicity Assay to monitor cytotoxicity in HEK293 cells - 32 hour (AID 1224881); note: nearly all actives have a fitted effect of over 40% in size
# Procedure, shortened: (§1)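 Dead-cell fluorescence measured kinetically: asymmetric cyanine dye, HEK293, 600 cells/well, 5 h settle, 23 nL cpd/DMSO, 37 C, reads 0–40 h every 8 h.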
# [2] = A CellTox Green Cytotoxicity Assay to monitor cytotoxicity in HepG2 cells - 0 hour (AID 1224882); note: nearly all actives have a fitted effect of over 35% in size
# Procedure, shortened: (§2)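 First, HepG2 cells (600/well) mixed with reagent were plated; second, after 5 h at 37 C they received compounds via pintool; third, fluorescence was measured at 0 h through 40 h at 8 h intervals.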
# [3] = A CellTox Green Cytotoxicity Assay to monitor cytotoxicity in HepG2 cells - 32 hour (AID 1224883); note: nearly all actives have a fitted effect of over 50% in size; note: potency is the fitted concentration of half-maximal effect
# Procedure, shortened: as §2
# [4] = A CellTox Green Cytotoxicity Assay to monitor cytotoxicity in HEK293 cells - 8 hour (AID 1224884); note: nearly all actives have a fitted effect of over 35% in size
# Procedure, shortened: as §1
# [5] = qHTS RealTime-Glo MT Cell Viability Assay in HepG2 cells - 16 hour (AID 1224885); note: nearly all actives have a fitted effect of over 50% in size
# Procedure, shortened: (§3)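 Cell number in HepG2 cultures estimated from NanoLuc luminescence generated by metabolic reduction of a prosubstrate by living cells. The homogeneous, nonlytic format allowed repeated reads at 0, 8, 16, 24, 32 and 40 h of compound exposure.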
# [6] = qHTS RealTime-Glo MT Cell Viability Assay in HEK293 cells - 24 hour (AID 1224886); note: top concentration of the series differs between compounds; nearly all actives have a fitted effect of over 50% in size
# Procedure, shortened: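 Homogeneous bioluminescent viability format in HEK293 cells (600 cells/well). Following 5 h at 37 C/5% CO2, 23 nL compound was pintooled; the signal was measured repeatedly during 40 h incubation.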
# [7] = qHTS RealTime-Glo MT Cell Viability Assay in HEK293 cells - 8 hour (AID 1224887); note: top concentration of the series differs between compounds; nearly all actives have a fitted effect of over 50% in size
# Procedure, shortened: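 600 HEK293 cells per well, dispensed already mixed with RealTime-Glo MT reagents. Compound dosing came 5 h later. The same wells were read for luminescence at 0, 8, 16, 24, 32 and 40 h of exposure at 37 C.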
# [8] = A CellTox Green Cytotoxicity Assay to monitor cytotoxicity in HEK293 cells - 16 hour (AID 1224888); note: nearly all actives have a fitted effect of over 35% in size
# Procedure, shortened: as §1
# [9] = qHTS RealTime-Glo MT Cell Viability Assay in HepG2 cells - 0 hour (AID 1224889); note: nearly all actives have a fitted effect of over 50% in size
# Procedure, shortened: as §3
# [10] = A CellTox Green Cytotoxicity Assay to monitor cytotoxicity in HepG2 cells - 8 hour (AID 1224890); note: nearly all actives have a fitted effect of over 45% in size
# Procedure, shortened: as §2
# [11] = qHTS assay to identify small molecule antagonists of the estrogen receptor alpha (ER-alpha) signaling pathway using the BG1 cell line in the presence of 0.1 nM 17-beta-estradiol - cell viability counter screen (AID 1259241); note: nearly all actives have a fitted effect of over 40% in size
# Procedure, shortened: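 Cytotoxicity counter-screen: live-cell protease activity measured by fluorescence (30 min reagent step) in the same wells. Cells were VM7Luc4E2 with endogenous ER-alpha and ERE-driven luciferase, treated 22 hr at 37C alongside 0.1 nM 17beta-estradiol final.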
# [12] = qHTS assay to identify small molecule antagonists of the androgen receptor (AR) signaling pathway using the MDA cell line in the presence of 0.5 nM R1881 - cell viability counter screen (AID 1259242); note: nearly all actives have a fitted effect of over 45% in size
# Procedure, shortened: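 qHTS format. MDA-kb2 (MMTV-luc, AR/GR responsive) + cpd + 0.5 nM R1881 final, 16 hr 37C/0% CO2 → CellTiter-Fluor 30 min → fluorescence intensity.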
# [13] = biological target: Estrogen receptor (Homo sapiens) (UniProt P03372); test: qHTS assay to identify small molecule antagonists of the estrogen receptor alpha (ER-alpha) signaling pathway using the BG1 cell line in the presence of 0.1 nM 17-beta-estradiol (AID 1259244); note: nearly all actives have a fitted effect of over 50% in size
# Chain of Estrogen receptor (Homo sapiens) (P03372 whole entry, looked up): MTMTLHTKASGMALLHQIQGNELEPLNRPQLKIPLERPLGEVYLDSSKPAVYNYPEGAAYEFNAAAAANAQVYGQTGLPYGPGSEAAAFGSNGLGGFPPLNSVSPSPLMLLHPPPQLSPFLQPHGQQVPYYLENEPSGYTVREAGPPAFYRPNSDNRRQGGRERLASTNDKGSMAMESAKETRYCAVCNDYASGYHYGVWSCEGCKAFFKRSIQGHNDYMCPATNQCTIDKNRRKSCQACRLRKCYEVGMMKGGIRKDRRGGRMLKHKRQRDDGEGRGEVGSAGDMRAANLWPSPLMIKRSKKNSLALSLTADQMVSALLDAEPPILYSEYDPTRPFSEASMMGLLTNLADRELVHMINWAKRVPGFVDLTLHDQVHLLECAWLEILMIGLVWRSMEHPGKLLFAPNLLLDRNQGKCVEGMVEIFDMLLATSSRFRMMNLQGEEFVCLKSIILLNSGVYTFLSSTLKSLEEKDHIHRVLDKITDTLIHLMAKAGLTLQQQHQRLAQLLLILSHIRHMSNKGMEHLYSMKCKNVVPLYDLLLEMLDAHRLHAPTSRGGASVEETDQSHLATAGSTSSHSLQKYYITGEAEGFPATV
# Procedure, shortened: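 Reporter is a stably transfected luciferase under four estrogen responsive elements in VM7Luc4E2 cells expressing native full-length ER-alpha; inhibition of 0.1 nM (final) 17beta-estradiol-driven signal over 22 h is read by luminescence.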
# [14] = qHTS assay to identify small molecule HDAC inhibitors (AID 1259364);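 note: wild-type HCT-116 cells with endogenous class I/II HDAC activity; top concentration of the series differs between compounds; nearly all actives have a fitted effect of over 45% in size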
# Procedure, shortened: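 Quantitative high-throughput format: overnight-seeded HCT-116 cells got compounds for 2 hr at 37C; HDAC-Glo I/II reagent added, 30 min RT, luminescence measured.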
# [15] = qHTS assay to identify small molecule agonists of the sonic hedgehog signaling (Shh) pathway - cell viability counter screen (AID 1259366); note: nearly all actives have a fitted effect of over 50% in size
# Procedure, shortened: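 Cytotoxicity counter screen: CellTiter-Fluor reagent added after 23 h compound exposure, then 1 h at 37C and fluorescence read. Cells were 3T3 Gli1-Luc, seeded 2,000 per well and dosed 4 h post-plating.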
# [16] = qHTS assay to identify small molecule antagonists of the sonic hedgehog signaling (Shh) pathway - cell viability counter screen (AID 1259367); note: nearly all actives have a fitted effect of over 55% in size; note: potency is the fitted concentration of half-maximal effect
# Procedure, shortened: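 CellTiter-Fluor signal in conditioned medium-stimulated 3T3 Gli1-Luc cells, 23 hr compound exposure, 37C.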
# [17] = qHTS assay to identify small molecule agonists of the sonic hedgehog signaling (Shh) pathway (AID 1259368; calls by dose curve;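 note: NIH/3T3-derived 3T3Gli1-Luc cells carrying a stable Gli1-driven firefly luciferase reporter; series mostly up to about 92 µM; nearly all actives have a fitted effect of over 15% in size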)
# Procedure, shortened: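 Quantitative high-throughput format using a Gli1-driven firefly luciferase reporter line derived from NIH/3T3 cells. After a 24 hr compound treatment at 37 C and 5% CO2, luminescence reported Gli1 response element activity.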
# [18] = biological target: Androgen receptor (Homo sapiens) (UniProt P10275); test: qHTS assay to identify small molecule antagonists of the androgen receptor (AR) signaling pathway using the MDA cell line in the presence of 0.5 nM R1881 (AID 1259243); note: nearly all actives have a fitted effect of over 50% in size
# Chain of Androgen receptor (Homo sapiens) (P10275 whole entry, looked up): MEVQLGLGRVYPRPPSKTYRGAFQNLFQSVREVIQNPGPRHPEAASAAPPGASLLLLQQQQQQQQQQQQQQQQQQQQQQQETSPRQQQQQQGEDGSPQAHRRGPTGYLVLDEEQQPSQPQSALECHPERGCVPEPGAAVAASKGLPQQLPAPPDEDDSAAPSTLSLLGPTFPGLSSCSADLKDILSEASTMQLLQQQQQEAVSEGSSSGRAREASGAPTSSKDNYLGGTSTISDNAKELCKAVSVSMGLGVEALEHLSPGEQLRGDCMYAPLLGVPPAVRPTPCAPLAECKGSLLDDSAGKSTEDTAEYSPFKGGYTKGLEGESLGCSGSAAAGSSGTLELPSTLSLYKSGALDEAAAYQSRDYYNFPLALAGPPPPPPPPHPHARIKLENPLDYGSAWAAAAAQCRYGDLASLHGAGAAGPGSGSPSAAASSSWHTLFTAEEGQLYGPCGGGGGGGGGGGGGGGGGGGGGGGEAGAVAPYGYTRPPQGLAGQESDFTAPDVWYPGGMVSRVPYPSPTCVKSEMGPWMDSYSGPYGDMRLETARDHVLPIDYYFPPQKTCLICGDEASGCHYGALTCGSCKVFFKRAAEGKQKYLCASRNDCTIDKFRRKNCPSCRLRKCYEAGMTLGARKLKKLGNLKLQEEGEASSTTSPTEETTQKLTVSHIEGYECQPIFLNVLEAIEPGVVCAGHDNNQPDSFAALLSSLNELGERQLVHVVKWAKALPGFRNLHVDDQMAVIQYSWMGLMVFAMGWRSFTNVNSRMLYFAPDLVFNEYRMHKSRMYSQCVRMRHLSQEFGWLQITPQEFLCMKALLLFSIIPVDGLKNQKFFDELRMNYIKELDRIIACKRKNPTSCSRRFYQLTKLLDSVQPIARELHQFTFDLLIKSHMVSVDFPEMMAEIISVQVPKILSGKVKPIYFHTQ
# Procedure, shortened: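 Antagonist mode quantitative HTS in MDA-kb2 MMTV-luciferase cells, agonist R1881 at 0.5 nM final, 16 hr exposure at 37C and 0% CO2, luminescent detection.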
# [19] = qHTS assay to identify small molecule HDAC inhibitors - cell viability counter screen (AID 1259365)
# Procedure, shortened: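 CellTiter-Glo luminescence (30 min, room temperature) reported viability after a 2 h compound exposure at 37 C. Cells: wild-type HCT-116, 1,500 per well, seeded the night before.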
# [20] = qHTS assay to identify small molecule phospholipidosis (PLD) inducers (AID 1259344; active = well fitted curve in the direction sought with a large enough effect; an effect the other way counts as inactive or inconclusive)
# Procedure, shortened: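 Accumulated phospholipid, stained red by LipidTOX during 24 h compound treatment of HepG2 cells at 37 C, is quantified from images as pit number and intensity, normalised per cell using Hoechst-stained nuclei.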
SMILES,Potency [1],Potency [2],Potency [3],Potency [4],Potency [5],Potency [6],Potency [7],Potency [8],Potency [9],Potency [10],Potency [11],Potency [12],Potency [13],Potency [14],Potency [15],Potency [16],outcome [17],Potency [18],Potency [19],Potency [20]
CC(=O)c1cccc([N+](=O)[O-])c1,inactive,inactive,inactive,inactive,inactive,inactive,inactive,inactive,inactive,inactive,inactive,inactive,inactive,inactive,inactive,inactive,inactive,,,
CN(C)CCOC(c1ccccc1)c1ccc(Br)cc1 (configuration not stated),inactive,inactive,23.9 µM (active),inactive,inactive,inactive,inactive,inactive,inactive,inactive,inactive,inactive,inactive,,,inactive,inactive,inactive,inactive,
Cc1ccccc1S(=O)(=O)O,inactive,inactive,inactive,inactive,inactive,inactive,inactive,inactive,inactive,inactive,,inactive,,inactive,inactive,inactive,inactive,,inactive,
C[C@@H](c1ncncc1F)C(O)(Cn1cncn1)c1ccc(F)cc1F (some centres not stated),inactive,inactive,inactive,inactive,inactive,inactive,inactive,inactive,inactive,inactive,inactive,inactive,inactive,inactive,,inactive,inactive,inactive,,inactive
Cc1ncc(CO)c(C=O)c1O,inactive,inactive,inactive,inactive,inactive,inactive,inactive,inactive,inactive,inactive,,inactive,inactive,inactive,inactive,inactive,inactive,,inactive,inactive
Nc1ccccc1S(=O)(=O)c1ccccc1,inactive,inactive,inactive,inactive,inactive,inactive,,inactive,,inactive,inactive,inactive,,inactive,inactive,inactive,inactive,,inactive,
CCCCCC[C@@H](O)C/C=C\CCCCCCCC(=O)OC,inactive,inactive,inactive,inactive,inactive,inactive,,inactive,inactive,inactive,inactive,inactive,inactive,inactive,inactive,,inactive,inactive,inactive,
OCCNCc1ccccc1,inactive,inactive,inactive,inactive,inactive,inactive,inactive,,inactive,inactive,inactive,inactive,inactive,inactive,inactive,inactive,inactive,inactive,inactive,
CC(=O)NO,inactive,inactive,inactive,inactive,inactive,inactive,inactive,,inactive,inactive,inactive,inactive,,,,inactive,inactive,inactive,inactive,inactive
O=S(c1cc(Cl)cc(Cl)c1O)c1cc(Cl)cc(Cl)c1O,inactive,inactive,inactive,inactive,inactive,inactive,inactive,inactive,,inactive,inactive,inactive,inactive,inactive,,inactive,inactive,inactive,inactive,inactive
CCC(C)O (configuration not stated),inactive,inactive,inactive,inactive,inactive,inactive,,,inactive,inactive,inactive,inactive,,inactive,inactive,inactive,inactive,,inactive,
CCCCCCc1ccc(-c2ccc(C#N)cc2)cc1,inactive,inactive,inactive,inactive,inactive,inactive,inactive,,inactive,inactive,inactive,inactive,,inactive,inactive,inactive,inactive,,inactive,
C#CCN(C)CCCOc1ccc(Cl)cc1Cl,inactive,inactive,19 µM (active),inactive,inactive,inactive,,,inactive,inactive,inactive,inactive,inactive,inactive,inactive,inactive,inactive,,inactive,inactive
CCOC(=O)C(O)c1ccccc1 (configuration not stated),inactive,inactive,inactive,inactive,inactive,inactive,,,,inactive,inactive,inactive,inactive,inactive,,inactive,inactive,inactive,inactive,
CCOc1ccc(N=Nc2ccc(/C=C/c3ccc(N=Nc4ccc(OCC)cc4)cc3S(=O)(=O)O)c(S(=O)(=O)O)c2)cc1,inactive,inactive,inactive,inactive,inactive,inactive,inactive,inactive,,inactive,,,,inactive,,21.4 µM (active),inactive,,inactive,
Cc1c(N)cccc1[N+](=O)[O-],inactive,inactive,inactive,inactive,inactive,inactive,inactive,inactive,,inactive,inactive,inactive,inactive,,inactive,inactive,inactive,,inactive,
